# Reference: the supplement of paper PMC3334620
# Whole data set: some 33,000 sequences, median “E-score (-0.5 to 0.5)” near -0.011, cut for the highest 2% near 0.28. The entries come from a sample that favours the highest values as a whole.
# Target: T1, Gcr1 (UniProt P07261)
# T1 sequence: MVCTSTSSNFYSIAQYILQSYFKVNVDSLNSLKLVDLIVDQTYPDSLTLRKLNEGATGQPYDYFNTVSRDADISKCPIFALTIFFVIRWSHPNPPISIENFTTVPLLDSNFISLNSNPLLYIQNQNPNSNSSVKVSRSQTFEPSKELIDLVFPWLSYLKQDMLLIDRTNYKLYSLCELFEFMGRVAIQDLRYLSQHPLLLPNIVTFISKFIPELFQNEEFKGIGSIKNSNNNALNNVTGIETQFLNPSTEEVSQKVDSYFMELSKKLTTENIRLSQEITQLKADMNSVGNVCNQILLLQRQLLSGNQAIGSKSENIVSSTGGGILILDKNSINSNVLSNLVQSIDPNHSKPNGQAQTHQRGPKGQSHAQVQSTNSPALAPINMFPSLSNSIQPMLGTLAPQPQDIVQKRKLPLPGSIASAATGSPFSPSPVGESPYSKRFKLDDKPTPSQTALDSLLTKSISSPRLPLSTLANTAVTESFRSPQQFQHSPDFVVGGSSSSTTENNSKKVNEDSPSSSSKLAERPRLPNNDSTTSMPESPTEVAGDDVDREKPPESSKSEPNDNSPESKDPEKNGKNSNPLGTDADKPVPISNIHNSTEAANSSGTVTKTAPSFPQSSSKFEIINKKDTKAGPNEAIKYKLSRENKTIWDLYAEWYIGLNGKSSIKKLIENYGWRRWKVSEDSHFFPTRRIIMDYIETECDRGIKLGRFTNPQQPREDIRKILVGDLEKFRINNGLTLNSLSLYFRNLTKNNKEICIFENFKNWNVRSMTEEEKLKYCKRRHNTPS
# Experiment: PBM E-score (8-mer binding enrichment) (E-score (-0.5 to 0.5)); higher = stronger / more preferred TF binding
# Details: protein concentration: 100 nM; construct: GST-full length
# In short: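 Universal all-10-mer Agilent arrays, double-stranded by primer extension on fresh or once-stripped slides, were probed with about 100-200 nM GST-tagged yeast transcription factors made by PURExpress. Fluorescent anti-GST detected bound protein, and masliner normalised the scans. E-scores from the Universal PBM Analysis Suite were given to each ungapped eight-base word pooled with its reverse complement.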
row,Sequence,PBM E-score
1,AGATGAGC,-0.102
2,GCTTTCTA,-0.196
3,CCTATTTA,0.247
4,GCCAGCCC,-0.0556
5,GGCAGCAC,-0.0566
6,AATACAGG,0.343
7,AGCTGCCG,0.289
8,CCAGCGTC,0.314
9,AAAATGCG,0.143
10,GGTTTCCA,0.119
11,ACCAGCCT,0.0001
12,CAGCCACG,0.12
13,GGGCGCAC,-0.138
14,CTTTTTGA,0.115
15,GGACGCTA,0.363
16,CAGATTCC,0.388
17,CCGAACTC,-0.0172
18,ACATCCTA,0.166
19,AGGATCCC,0.379
20,CTGGGTGC,0.244
21,AGCCCCGA,-0.108
22,ATACGTAA,0.053

row,Sequence,PBM E-score
1,ATAGGAAG,0.414
2,CCAGCCAA,-0.11
3,GAGGGCGC,0.114
4,ACAAGATC,0.0465
5,CATCAACA,0.015
6,GAGCGACA,-0.0391
7,GGGTGGAA,-0.113
8,CACGCCGC,0.151
9,CGGAAGCC,0.451
10,AGACGCAG,0.0695
11,ACAAAGAG,-0.078
12,TACCTAAA,0.0795
13,ATTTCGGC,0.141
14,AGCATTCG,-0.235
15,AATTCCCC,0.0615
16,CGGGTTAC,-0.0158
17,ATGGTGCC,0.227
18,CGCAGCCA,0.365
19,AGGCGCAT,0.0287
20,CCTGGGCA,-0.022
21,GGGCCAAC,-0.13
22,GGACAACA,-0.253

row,Sequence,PBM E-score
1,GTCCACTA,0.334
2,GGTAGATA,0.00026
3,GATACCAA,0.154
4,ACGGAAGC,0.344
5,GAGTCCCA,0.313
6,CAGCCATA,0.022
7,ATGGATCA,-0.201
8,AGTGGCTG,0.312
9,GACTTCCC,0.127
10,TAAAGGAA,0.314
11,GCTACCAA,0.179
12,AAATTTTG,0.088
13,AGAAGAAC,0.13
14,ATCCACTG,0.0833
15,GCGTATAA,0.353
16,CACCTGCC,-0.127
17,ACCTTCCC,-0.00014
18,CTCATCAG,0.0338
19,CGCCCCGA,-0.0435
20,ACGTTGCA,-0.015
21,CGGTATCA,-0.0496
22,ATAGGCTG,-0.0658

row,Sequence,PBM E-score
1,ACTGCAAG,-0.185
2,AAATTCAG,0.169
3,CGTGCCCA,0.0649
4,CACTGGAA,0.318
5,ATGTTGTA,0.104
6,CACAGCCC,-0.232
7,GGTATCTA,0.292
8,TCCTAGAA,0.174
9,ATACCTTG,-0.108
10,TGTTCCAA,0.112
11,ACTGAAAC,0.0485
12,CATTTGGA,0.172
13,AAGTGGAA,0.41
14,AGTGTCCA,0.057
15,AGGTGCCC,0.395
16,GCCAAAAA,0.288
17,GCTGGTCA,-0.151
18,AAAAAAGT,0.135
19,GGATGGCA,-0.167
20,GTGATCCA,-0.0936
